# A selection: hits, their analogues and other compounds. The true share with any hit is near 3.1%.
# UBC13 polyUb: human UBC13 polyubiquitination inhibition | P61088 | UBC13 polyubiquitin chain formation, TR-FRET | inhibition, % at 20 µM | actives 0.47% (n = 330,000); in the data active = inhibition above about 45%, passing the limit was not always enough
# MEKK2 WT-MEK5: raises or lowers MEK5 binding to wildtype human MEKK2 PB1 domain. Q9Y2U5. bead flow cytometry, Alexa488-MEK5 binding to MEKK2 WT; actives lie on both sides. binding response (% of control), % at 10 µM. actives 1.1% (n = 290,000). AID 1531; in the data active = binding response below about 67% or above about 130%
# ATG4B inhibitor: blocks human ATG4B protease cleavage of LC3 substrate; AID 504462; Q9Y4P1; actives 0.51% (n = 340,000); inhibition, % at 8.33 µM; ATG4B cleavage of LC3-PLA2, NBD-HPC fluorescence, 1 h; in the data active = inhibition above about 40%
# PREPL inhibitor: human PREPL enzyme inhibition | recombinant PREPL, fluorescence polarization activity-based probe | inhibition, % at 5.96 µM | Q4J6C6 | AID 2751 | actives 0.68% (n = 320,000); in the data active = inhibition above about 43%;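 note: 0% = enzyme with DMSO and 100% = wells lacking enzyme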
# MEKK3 PB1 HTS: modulators (inhibitors or enhancers) of MEK5 binding to human MEKK3 PB1 domain; Q99759; bead-based flow cytometry, Alexa488-MEK5 binding to MEKK3; actives lie on both sides; 0 = blocked by unlabeled MEK5, 100 = vehicle; binding response (% of control), % at 10 µM; actives 1.4% (n = 290,000);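 active = binding response more than 3 SD above or below the average of its plate-row segment, actives on both sides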;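 note: Alexa488 bead fluorescence after subtracting the streptavidin-only scavenger bead signal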
# MEKK2mut PB1 HTS: signal of MEK5 binding to mutant human MEKK2 PB1 domain. AID 1530. percent response, % at 10 µM. bead flow cytometry, Alexa488-MEK5 binding to MEKK2 mutant. actives 0.35% (n = 290,000); in the data active = percent response above about 24%, passing the limit was not always enough
# MEKK2wt confirm: raises or lowers MEK5 binding to wildtype human MEKK2, retest; shares compounds with MEKK3 PB1 HTS; bead flow cytometry, Alexa488-MEK5 binding to MEKK2 WT; actives lie on both sides; binding response (% of control), % at 10 µM; actives 2.4% (n = 5,900); in the data active = binding response below about 16% or above about 210%; inactive = in between
# MEKK2mut-MEK5: signal of MEK5 binding to mutant human MEKK2, retest; percent response, % at 10 µM; shares compounds with MEKK3 PB1 HTS; actives 2% (n = 5,900); bead flow cytometry, Alexa488-MEK5 binding to MEKK2 mutant; in the data active = percent response mostly above about 71%, no sharp cut-off; inactive = mostly below about 38%;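 note: higher means compound restores mutant binding toward wildtype level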
# MEKK3-MEK5 inh: MEKK3-MEK5 PB1 inhibition, single concentration confirmation; binding response (% of control), % at 10 µM; actives 1.8% (n = 5,900); bead flow cytometry, Alexa488-MEK5 binding to MEKK3; active compounds read low; shares compounds with MEKK3 PB1 HTS;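 active = binding response below 72% of control, or above a set upper limit, though filed actives all read lower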;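 note: 100% = DMSO only wells and 0% = binding blocked by excess unlabeled MEK5; lower values mean stronger disruption of MEK5 binding to MEKK3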
# * = called active by the depositor; . = not tested or not shown; [ ] = dose if it differs, or a comment.
SMILES,UBC13 polyUb,MEKK2 WT-MEK5,ATG4B inhibitor,PREPL inhibitor,MEKK3 PB1 HTS,MEKK2mut PB1 HTS,MEKK2wt confirm,MEKK2mut-MEK5,MEKK3-MEK5 inh
COc1ccc(C(=O)Nc2cccc3c2CCCC3)cc1OC,-6,98,4,0,101,-1,.,.,.
COc1ccc(OCC(CO)N2CCN(c3ccccc3)CC2)cc1 (stereo unspecified),.,.,-8,.,.,.,.,.,.
CCCCCCN(C(=O)CCl)c1ccccc1,-8,48,1,-4,41*[inhibitor],-44,94,-3,99
Cc1ccc(-c2nc3ccccc3[nH]2)cc1NC(=O)c1ccc2c(c1)OCO2,-11,99,20,9,100,1,.,.,.
CCCCC(=O)NC(=S)Nc1cccc(NC(=O)c2ccccc2)c1,0,61,6,-4,49*[inhibitor],-15,96,-6,99
C/C(=N\N=C\c1ccc(N(C)C)cc1)c1cccc([N+](=O)[O-])c1,-1,99,-11,5,73*[inhibitor],-1,104,11,108
COc1ccc(-c2cc3cc(OC)c(OC)cc3c(C)n2)cc1C,21,92,-11,26,94,-19,.,.,.
O=C(CN(Cc1ccccc1)C(=O)CCC(=O)Nc1nccs1)NCc1ccccc1,6,96,-1,-6,98,0,.,.,.
O=C(NCc1ccc2c(c1)OCO2)c1nc(Cn2cc([N+](=O)[O-])cn2)no1,-7,94,0,2,97,-5,.,.,.
O=C(NNC(=O)c1ccc(NC(=O)c2ccccc2)cc1)c1ccccc1,2,94,12,-1,99,-2,.,.,.
CC(C)OCCCN(C)C1CCN(S(=O)(=O)c2ccc(-c3cc(C(F)(F)F)no3)s2)CC1,7,117,2,16,102,6,.,.,.
Cc1[nH]nc(SCC(=O)Nc2ccc(C#N)cc2)c1[N+](=O)[O-],-16,107,11,-19,133*,1,101,4,103
Cc1cccc(NC(=O)N2CCC(NC(=O)c3ccccc3C)CC2)c1,4,2.0*[inhibitor],-2,-8,2.0*[inhibitor],-17,96,2,105
Cc1ccc(C)c(NC(=S)N=Nc2c(O)n(C)c3ccc(S(=O)(=O)N4CCOCC4)cc23)c1,-21,102,-11,9,62*[inhibitor],1,81,-12,83
C=CCNC(=S)/N=c1/ccccn1CCC,-3,82,-6,5,75*[inhibitor],-31,107,3,101
COc1ccc2c3c([nH]c2c1)C(C)N(CCC(=O)NN)CC3 (stereo unspecified),14,140*,-5,.,107,16,146,27,107
COc1cc(CNCCCN2CCOCC2)cc(Br)c1OCc1ccc(Cl)cc1,28,158*,-9,14,105,30,175,32,103
CN1C(=O)c2ccc(C(=O)Nc3cccnc3)cc2C1=O,1,106,3,.,105,1,.,.,.
CCN(CC(=O)NCc1ccc(F)cc1)C(=O)Cc1ccc(OC)cc1,-8,102,-4,-1,101,7,.,.,.
COC(=O)c1cccc(N(C(=O)c2cnccn2)C(C(=O)NC2CCCCC2)c2cn(C)nc2C)c1 (stereo unspecified),-12,58,-2,-1,46*[inhibitor],-28,105,2,98

# High-throughput results deposited in PubChem BioAssay by several laboratories.
